rCAG binder – molecules binding r(CAG) RNA repeats | r(CAG) RNA repeat, TO-PRO-1 dye displacement fluorescence | inhibition, % at 3 µM | actives 1.3% (n = 370,000) | AID 651821;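 active = inhibition above the plate cutoff, the mean of all test compounds on that plate plus 3 SD, cut at about 35% in these data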;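 note: 0% = DMSO alone and 100% = 100 µM mitoxantrone as full dye displacement; higher means more dye released from RNA so lower well fluorescence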
NR3A LBD binder – NR3A (human) ligand-binding domain modulation. NR3A LBD differential scanning fluorimetry, Tm shift; 0% = protein alone, 100% = glycine-bound protein. Tm shift relative to glycine control, % at 25 µM. actives 2.5% (n = 340,000). AID 1259313;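 active = melting temperature shift of at least 10% of the positive control shift, at one fixed dose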
FAS-TE inh – FAS thioesterase (human) inhibition. inhibition, % at 15 µM. recombinant FAS-TE, OMFH fluorogenic substrate, fluorescence endpoint. AID 602261. P49327. actives 0.67% (n = 360,000);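 active = compounds whose normalised, plate-corrected inhibition of enzyme fluorescence in the single-dose primary screen is 50% or more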;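 note: 0% = DMSO with enzyme and 100% = substrate without enzyme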
Myeloid diff 2 – promotes myeloid progenitor differentiation; actives 1% (n = 360,000); calls only at 10 µM; ER-HoxA9 myeloid progenitors, lysozyme-GFP differentiation, flow cytometry;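 active = normalized GFP-positive differentiation at or above the plate's own cutoff, the solvent-only control mean plus 3 SD; inconclusive = no clear call, values can overlap the other calls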;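 note: cells exposed to compound for four days before flow analysis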
MPTP inh – permeability transition pore inhibition. inhibition, % at 10 µM. actives 1.4% (n = 360,000). isolated mouse mitochondria, Ca2+ swelling absorbance, 30 min. AID 602449;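 active = inhibition of 50% or more, scaled per plate between neutral and stimulator controls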;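 note: 0% = DMSO wells given calcium and 100% = 1 mM EGTA wells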
rCAG bind conf – r(CAG) RNA repeat binding, confirmation; inhibition, % at 3 µM; actives 70% (n = 4,300); shares compounds with rCAG binder; TO-PRO-1 dye displacement fluorescence;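 active = inhibition above a per-plate cutoff, the mean inhibition of sample wells plus 3 SD, cut at about 35% in these data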;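 note: loss of TO-PRO-1 fluorescence as compound displaces dye from 1x1 AA loop RNA; 0% = DMSO only wells and 100% = 100 µM mitoxantrone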
dCAG dye counter – DNA CAG dye complex inhibition counter-screen. shares compounds with rCAG binder. d(CAG) DNA oligo TO-PRO-1 dye displacement, fluorescence. inhibition, % at 3 µM. actives 94% (n = 4,300). AID 652068;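 active = inhibition above its plate's cutoff, the mean test-well inhibition plus 3 SD, cut at about 4.8% in these data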;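 note: 0% = DNA dye mix with DMSO and 100% = 100 µM mitoxantrone; hits displace the dye from DNA and so lower well fluorescence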
DNA CAG DR – DNA CAG dye complex inhibition, dose response counter-screen; actives 20% (n = 250); shares compounds with rCAG binder; IC50, µM; DNA CAG/GTC duplex TO-PRO-1 dye displacement fluorescence; in the data active = IC50 below about 10 µM
The depositor's hits bear a star; ! = a repeat was not active. A selection: hits, their analogues and other compounds. The true share with any hit is near 5.7%.

For Cc1[nH]c(=O)[nH]c(=O)c1CCSSCCc1c(C)[nH]c(=O)[nH]c1=O the results were rCAG binder 0.5.
`COc1ccccc1NC(=O)C1=C(C)NC(SCC(=O)Nc2ccc(C(=O)O)cc2)=C(C#N)C1c1cccs1` (configuration not stated) gave rCAG binder 46.3*, NR3A LBD binder -2.3, FAS-TE inh -0.8, Myeloid diff 2 inactive, MPTP inh 2.4, rCAG bind conf 39.4* and dCAG dye counter 12.3*.
Screening O=C(O)C1CCN(C(=O)c2ccccc2N2C(=O)[C@@H]3Cc4c([nH]c5ccccc45)C(c4cccc(Cl)c4)N3C2=O)CC1 (some centres not stated) returned rCAG binder 38.4*, NR3A LBD binder 0.7, FAS-TE inh 0.0, Myeloid diff 2 inactive, MPTP inh 0.2, rCAG bind conf 47.1* and dCAG dye counter 14.2*.
For CC1(C(=O)NNC(=O)c2ccc(=O)oc2)CC1Br (configuration not stated) the results were rCAG binder 42.9*, NR3A LBD binder 0.5, FAS-TE inh -3.7, Myeloid diff 2 inactive, MPTP inh 1.6, rCAG bind conf 59.8*, dCAG dye counter 23.9* and DNA CAG DR 9.91*.
`CNC(=O)c1ccc(-c2ccc(F)cc2)s1` gave rCAG binder -3.5, NR3A LBD binder -46.0, FAS-TE inh 0.5, Myeloid diff 2 inactive and MPTP inh -0.1.
For O=C(Cn1cnc2c(nnn2-c2ccc(F)cc2)c1=O)N1CCCc2ccccc21 the results were rCAG binder -0.2, NR3A LBD binder 0.1, FAS-TE inh 6.5, Myeloid diff 2 inactive and MPTP inh -0.3.
`O=C(CSc1nnc(-c2ccco2)c(-c2ccco2)n1)c1ccccc1` gave rCAG binder 74.6*, NR3A LBD binder -5.0, FAS-TE inh 6.1, Myeloid diff 2 inactive, MPTP inh -0.4, rCAG bind conf 57.5* and dCAG dye counter 26.4*.
Cn1c(NCCN2CCCC2)nc2cc(-c3ccsc3)sc2c1=O was read as rCAG binder 7.5, FAS-TE inh -7.3, Myeloid diff 2 inconclusive and MPTP inh -3.0.
For O=[N+]([O-])c1ccc2nc(NS(=O)(=O)c3ccc(Cl)cc3)sc2c1 the results were rCAG binder 72.2*, NR3A LBD binder 18.5*, FAS-TE inh 20.5, Myeloid diff 2 inactive, MPTP inh 6.6, rCAG bind conf 75.7* and dCAG dye counter 28.5*.
`COc1cccc2c(=O)cc(C)n(CC(=O)Nc3ccc(C)c(C)c3)c12` gave rCAG binder -0.6, NR3A LBD binder -2.5, FAS-TE inh -4.2, Myeloid diff 2 inactive and MPTP inh 3.6.
`Cc1ccc(-n2nnnc2CNC(=O)c2ccc3c(c2)OCO3)cc1C` gave rCAG binder -1.8, NR3A LBD binder 0.8, FAS-TE inh -2.8, Myeloid diff 2 inactive and MPTP inh -2.5.
Cc1cc(Cl)nc(-n2nc(C)cc2C)n1 was read as rCAG binder -0.1, NR3A LBD binder -5.1, FAS-TE inh -3.5, Myeloid diff 2 inactive and MPTP inh 0.0.
Cc1cccc(CCNS(=O)(=O)c2ccc3c(c2)NC(=O)C(C)S3)c1 (configuration not stated) was read as rCAG binder -0.5, NR3A LBD binder -3.4, FAS-TE inh 12.5, Myeloid diff 2 inactive and MPTP inh 1.2.
`N#Cc1c(-c2ccccc2)nc(SCC(=O)Nc2ccc(OC(F)(F)Cl)cc2)[nH]c1=O` gave rCAG binder 90.3*, NR3A LBD binder 8.1, FAS-TE inh 36.7, Myeloid diff 2 inactive, MPTP inh 2.1, rCAG bind conf 84.6* and dCAG dye counter 57.9*.
CCCCCCC(=O)NC1CCCCN(C)C1=O (configuration not stated) was read as rCAG binder 1.4.
`Cc1cc(/C=C2\C(=N)N3N=C(c4ccco4)SC3=NC2=O)c(C)n1Cc1ccccc1` gave rCAG binder 59.1*, NR3A LBD binder -0.6, FAS-TE inh 17.8, Myeloid diff 2 inactive, MPTP inh 45.9, rCAG bind conf 68.7*, dCAG dye counter 30.2* and DNA CAG DR inactive.
Screening Cc1nc(Nc2ccc(Cl)cc2)c2nnn(Cc3ccccc3)c2n1 returned rCAG binder 2.4, NR3A LBD binder -11.4, FAS-TE inh 18.2, Myeloid diff 2 inactive and MPTP inh -2.1.
CC(=O)NS(=O)(=O)c1ccc(NC(=O)c2cc(-c3ccc(C)c(C)c3)nc3ccccc23)cc1 was read as rCAG binder 76.7*, NR3A LBD binder -3.4, FAS-TE inh 3.8, Myeloid diff 2 inactive, MPTP inh 3.2, rCAG bind conf 70.5* and dCAG dye counter 36.8*.
Screening COc1ccc(C2C(C#N)=C(N)Oc3c2c(-c2ccccc2)nn3-c2ccccc2)c(OC)c1OC (configuration not stated) returned rCAG binder 42.1*, NR3A LBD binder -0.6, FAS-TE inh 0.4, Myeloid diff 2 inactive, MPTP inh 3.3, rCAG bind conf 22.9 and dCAG dye counter 10.2*.
For COc1ccc(-c2noc(CN(C)C(=O)CCCN3C(=O)[C@H]4CC=CC[C@H]4C3=O)n2)cc1 the results were rCAG binder -0.3, FAS-TE inh -2.9, Myeloid diff 2 inactive and MPTP inh -1.5.
O=C1c2cccc3cc([N+](=O)[O-])cc(c23)C(=O)N1CCN1CCCC1 was read as rCAG binder 13.2, NR3A LBD binder -0.6, FAS-TE inh -8.4, Myeloid diff 2 inconclusive and MPTP inh -0.3.
Screening Cc1ccc(-c2cc(C(F)(F)F)c(C#N)c(SCC(=O)O)n2)cc1 returned rCAG binder 47.8*, NR3A LBD binder 0.6, FAS-TE inh 20.7, Myeloid diff 2 inactive, MPTP inh 1.4, rCAG bind conf 24.4 and dCAG dye counter 5.0*.
COc1ccc(Cl)cc1NC(=O)NNC(=O)C(=O)Nc1ccc(F)cc1 was read as rCAG binder 3.5, FAS-TE inh -5.6, Myeloid diff 2 inactive and MPTP inh 0.5.
Screening O=C1C(=Cc2ccco2)CCC1=Cc1ccco1 returned rCAG binder 65.8*, NR3A LBD binder -0.9, FAS-TE inh -2.7, Myeloid diff 2 inactive, MPTP inh 1.7, rCAG bind conf 78.2* and dCAG dye counter 44.4*.
For CS(=O)(=O)CCC(C(=O)O)N1C(=O)c2ccc(Oc3ccc(Cl)cc3)cc2C1=O (configuration not stated) the results were rCAG binder 5.1, NR3A LBD binder 0.5, FAS-TE inh -1.4, Myeloid diff 2 inactive and MPTP inh 1.1.
Cc1ccc(NS(=O)(=O)c2cc(NC(=O)c3cc(=O)[nH]c(=O)[nH]3)ccc2Cl)c(C)c1 was read as rCAG binder 53.7*, NR3A LBD binder -7.5, FAS-TE inh 6.7, Myeloid diff 2 inactive, MPTP inh 3.9, rCAG bind conf 60.7* and dCAG dye counter 19.5*.
